BAZ2B inh – qHTS Assay for Inhibitors of BAZ2B; Bromodomain adjacent to zinc finger domain protein 2B (Homo sapiens), Q9UIF8; AlphaScreen BAZ2B-H3K14Ac peptide displacement; Potency, µM (titrated, usually from 114 µM), for the others: at the top dose activity change, negative = inhibition, usual class: inhibitors; actives 4.4% (n = 360,000); also: potency is read from the fitted curve at half-maximal effect; % is scaled to controls: 0 for no effect and ±100 for the full control effect; nearly all actives have a fitted effect of over 60% in size
Target sequence (Q9UIF8 whole entry, looked up, the tested form may be a part): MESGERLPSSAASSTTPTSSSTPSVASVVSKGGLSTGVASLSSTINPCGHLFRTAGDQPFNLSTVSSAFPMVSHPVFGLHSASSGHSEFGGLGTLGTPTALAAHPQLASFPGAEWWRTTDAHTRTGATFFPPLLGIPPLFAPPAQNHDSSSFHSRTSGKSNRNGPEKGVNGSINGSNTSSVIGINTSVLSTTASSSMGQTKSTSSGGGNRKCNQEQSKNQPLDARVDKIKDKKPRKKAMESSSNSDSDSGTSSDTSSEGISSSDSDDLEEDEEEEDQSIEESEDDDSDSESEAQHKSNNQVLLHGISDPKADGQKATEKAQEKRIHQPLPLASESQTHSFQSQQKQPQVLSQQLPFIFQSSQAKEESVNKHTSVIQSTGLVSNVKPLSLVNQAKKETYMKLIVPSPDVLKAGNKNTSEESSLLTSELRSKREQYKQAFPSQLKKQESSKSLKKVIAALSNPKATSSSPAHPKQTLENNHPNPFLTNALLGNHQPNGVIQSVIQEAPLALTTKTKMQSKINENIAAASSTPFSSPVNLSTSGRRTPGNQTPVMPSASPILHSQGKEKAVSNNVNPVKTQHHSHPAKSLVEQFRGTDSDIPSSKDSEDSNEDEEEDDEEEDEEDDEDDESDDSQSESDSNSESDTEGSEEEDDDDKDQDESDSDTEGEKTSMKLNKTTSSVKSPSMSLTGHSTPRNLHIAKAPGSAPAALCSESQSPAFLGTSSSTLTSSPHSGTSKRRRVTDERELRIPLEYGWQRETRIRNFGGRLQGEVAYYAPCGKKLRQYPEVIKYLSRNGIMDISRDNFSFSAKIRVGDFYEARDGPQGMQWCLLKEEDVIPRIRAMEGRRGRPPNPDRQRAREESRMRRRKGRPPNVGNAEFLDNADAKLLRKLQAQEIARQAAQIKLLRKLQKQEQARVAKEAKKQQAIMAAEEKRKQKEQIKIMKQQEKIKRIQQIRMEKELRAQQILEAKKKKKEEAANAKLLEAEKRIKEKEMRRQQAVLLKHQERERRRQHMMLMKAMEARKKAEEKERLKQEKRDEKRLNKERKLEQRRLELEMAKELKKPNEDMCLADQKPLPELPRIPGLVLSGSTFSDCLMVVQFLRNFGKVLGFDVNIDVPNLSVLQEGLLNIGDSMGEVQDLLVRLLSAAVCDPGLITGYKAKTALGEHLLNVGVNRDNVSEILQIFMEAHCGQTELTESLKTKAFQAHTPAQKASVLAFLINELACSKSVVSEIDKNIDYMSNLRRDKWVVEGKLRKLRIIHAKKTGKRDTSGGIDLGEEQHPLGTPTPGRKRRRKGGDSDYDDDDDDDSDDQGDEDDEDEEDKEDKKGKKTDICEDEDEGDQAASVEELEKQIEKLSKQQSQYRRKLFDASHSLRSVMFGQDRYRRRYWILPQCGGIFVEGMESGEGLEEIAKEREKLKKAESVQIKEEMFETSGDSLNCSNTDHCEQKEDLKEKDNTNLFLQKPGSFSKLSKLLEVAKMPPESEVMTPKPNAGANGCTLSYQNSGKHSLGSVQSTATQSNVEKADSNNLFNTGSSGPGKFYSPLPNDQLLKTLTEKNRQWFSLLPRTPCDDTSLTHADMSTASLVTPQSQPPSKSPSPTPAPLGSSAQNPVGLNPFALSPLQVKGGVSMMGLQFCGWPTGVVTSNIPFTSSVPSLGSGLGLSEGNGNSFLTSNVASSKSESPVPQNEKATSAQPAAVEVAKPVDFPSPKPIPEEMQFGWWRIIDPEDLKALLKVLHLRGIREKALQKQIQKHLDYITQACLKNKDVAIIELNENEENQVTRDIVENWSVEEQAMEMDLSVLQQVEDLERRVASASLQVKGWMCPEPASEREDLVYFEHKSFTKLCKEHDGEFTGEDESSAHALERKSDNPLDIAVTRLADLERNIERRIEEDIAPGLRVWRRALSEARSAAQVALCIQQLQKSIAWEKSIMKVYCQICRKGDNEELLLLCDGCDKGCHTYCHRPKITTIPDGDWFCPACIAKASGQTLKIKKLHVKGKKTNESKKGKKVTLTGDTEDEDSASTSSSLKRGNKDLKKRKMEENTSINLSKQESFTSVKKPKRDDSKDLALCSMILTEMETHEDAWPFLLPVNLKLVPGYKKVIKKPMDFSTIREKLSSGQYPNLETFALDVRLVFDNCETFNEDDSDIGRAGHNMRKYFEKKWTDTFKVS
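Complex of BAZ2B and biotin-H3K14Ac (50 nM apiece) forms over 30 min at RT, then faces library compounds up to 110 uM for another 30 min; AlphaScreen beads added, 20 min dark incubation, luminescence read.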
JMJD2A Tudor inh – qHTS Assay for Inhibitors of JMJD2A-Tudor Domain | Lysine-specific demethylase 4A (Homo sapiens), O75164 | AlphaScreen JMJD2A-Tudor / H3K4me3 peptide binding | Potency, µM (doses to about 114 µM), inactives show at the top dose activity change, negative = inhibition, actives largely listed as inhibitors | actives 4.4% (n = 390,000) | AID 504339, 2011; also: potency is read from the fitted curve at half-maximal effect; % is scaled to controls: 0 for no effect and ±100 for the full control effect; nearly all actives have a fitted effect of over 50% in size
HP1b chromo inh – HTS for Inhibitors of HP1-beta Chromodomain Interactions with Methylated Histone Tails. Chromobox protein homolog 1 (Homo sapiens), P83916. AlphaScreen HP1-beta / biotin-H3K9me3 peptide binding. Potency, µM (series often up to 114 µM), for the others: at the top dose activity change, negative = inhibition, actives largely listed as inhibitors. actives 0.56% (n = 390,000). AID 540317, 2011; also: potency is read from the fitted curve at half-maximal effect; nearly all actives have a fitted effect of over 70% in size
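HP1-beta protein (50 nM final) preincubated 30 min at room temperature with biotinylated H3(1-18)K9me3 peptide (50 nM) in PBS pH 7.4, 0.01% Tween-20, then compound added for 30 min. AlphaScreen streptavidin donor/nickel chelate acceptor beads (10 ug/mL final), 30 min dark, luminescence read.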
KAT2A inh – qHTS Assay for Inhibitors of GCN5L2. Histone acetyltransferase KAT2A (Homo sapiens), Q92830. GCN5L2 HAT assay, ThioGlo1 CoA-SH fluorescence. Potency, µM (highest dose often 58.9 µM), for the others: at the highest dose activity change, negative = inhibition, actives largely listed as inhibitors. actives 0.21% (n = 390,000). AID 504327, 2011; also: potency is read from the fitted curve at half-maximal effect; % is scaled to controls: 0 for no effect and ±100 for the full control effect
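GCN5L2 (20 nM) in 50mM HEPES pH 7.5, 0.1mM EDTA, 0.01% Tween-20 preincubated 15 min with compounds at room temperature. Reaction started with H3(1-25) 75uM, acetyl-CoA 70uM, ThioGlo1 50uM; CoA-thiol fluorescence (Ex340/Em540) read at 0 and 20 min.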
PLK1 PBD inh – qHTS for Inhibitors of PLK1-PDB (polo-like kinase 1 - polo-box domain): Primary Screen; Serine/threonine-protein kinase PLK1 (Homo sapiens), P53350; Plk1 PBD binding of FITC phosphopeptide, fluorescence polarization; Potency, µM, for the others: max response, negative = inhibition, most hits filed as inhibitors; actives 2.8% (n = 360,000); AID 720504, 2013; also: potency is read from the fitted curve at half-maximal effect; series mostly up to about 57 µM; % is scaled to controls: 0 for no effect and ±100 for the full control effect; nearly all actives have a fitted effect of over 65% in size
PI5P4Ka inh – qHTS for Inhibitors of phosphatidylinositol 5-phosphate 4-kinase (PI5P4K). PI5P4Kalpha enzyme, ADP-Glo luminescence, 60 min; hits give low values. max response, %. actives 1.2% (n = 330,000). Phosphatidylinositol 5-phosphate 4-kinase type-2 alpha (Homo sapiens), P48426; active = max response of -50% or lower; inconclusive = between -30% and -50%; inactive = -30% or higher; also: value at the top dose of about 77 µM; % is scaled to controls: 0 for no effect and ±100 for the full control effect
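Single end-point luminescence (ADP-Glo) quantified ADP from PI5P4Kalpha turnover; ATP 5 microM final, 1 h at RT, 0.1% CHAPS and 0.28 mM EGTA in HEPES pH 7.4.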
Starred values were filed as active, the others as inactive; ? = inconclusive; / = not tested or not shown; [ ] = dose if it differs, or a comment. A selection: hits, their analogues and other compounds. The true share with any hit is near 7%. Unless noted, calls follow the shape of the dose curve; as a rule, active = well fitted curve in the direction sought with a large enough effect; inconclusive = small, poorly fitted or top-dose-only effect, or another doubt; inactive = no such curve, though single readings can be large; an effect the other way counts as inactive or inconclusive.

SMILES	BAZ2B inh	JMJD2A Tudor inh	HP1b chromo inh	KAT2A inh	PLK1 PBD inh	PI5P4Ka inh
CN1CCN(Cc2oc(CO)cc(=O)c2O)CC1	?	56µM*	1%	-1%	-12%	-6
CCCc1[nH]n(-c2ccc([N+](=O)[O-])cc2)c(=O)c1C=NCCCn1ccnc1	50µM*	-26%	-12%	-8%	-17%	3
O=C(O)c1ccc(N/N=C/c2cn(Cc3ccccc3F)c3ccccc23)cc1	40µM*	56µM*	-16%	?	30µM*	-2
CCCCCn1c(=O)c2ccccc2n2c(CCl)nnc12	-14%	-3%	36%	-8%	-3%	5
O=C(COc1ccccc1)NCc1ccccc1	8%	1%	21%	-1%	-1%	/
CN1C(=O)S/C(=C\c2ccccc2OCc2ccc(C(=O)O)cc2)C1=O	-23%	-15%	35%	-15%	-8%	5
c1ccc(N2CCN(c3nc(-c4ccccn4)nc4ccccc34)CC2)cc1	1.8µM*	?	?	1%	11µM*	?
CC(=O)N1CCN(C(=S)NC(=O)c2ccc(F)cc2)CC1	/	1.6µM*	10%	0%	-10%	0
CCOc1ccc(CCNC(=O)C2CCN(C(=O)N(C)C)CC2)cc1OCC	2%	89µM*	10%	-27%	-7%	/
CC(C)OCCCNC(=O)CCCn1c(=O)[nH]c2ccsc2c1=O	3%	-7%	17%	-14%	/	/
Cc1cc(C)c(NC(=O)c2cc(S(=O)(=O)N3CCOCC3)ccc2F)c(C)c1	-12%	?	16%	-4%	11µM*	-24
Cc1cc(C)c(OCCOCCN2CCN(C)CC2)c(Cl)c1	32µM*	1.6µM*	?	-2%	-6%	1
COc1ccc(/C=N/NC(=O)c2cccnc2)cc1	2%	-13%	33%	-5%	-8%	-1
CCOC(=O)C1CCCCN1Cc1cccc(F)c1 (stereo not drawn)	50µM*	22µM*	?	-2%	-1%	/
C#CCOCCOCCOCCNc1nc(N2CCN(C(=O)CCCCCCCCCCNC(=O)Cn3cc(C[C@@H](C)O)nn3)CC2)nc(N2CCN(C(=O)CCCCCCCCCCNC(=O)[C@@H](CCSC)n3cc(CCO)nn3)CC2)n1	4%	-25%	33%	-5%	4%	1
COC(CNC(=O)c1ccc2c3c(onc13)-c1ccccc1C2=O)OC	?	50µM*	?	-11%	3.4µM*	-29
CCCN1CCN(c2ncnc3sc(C(=O)Nc4c(C)cc(C)cc4C)c(C)c23)CC1	-15%	-7%	34%	29%	/	/
CC1=C(C(=O)OCc2ccccc2)C(c2cccc(Cl)c2Cl)NC(=O)N1CCCCCC(=O)O (stereo not drawn)	-10%	-8%	24%	-9%	-6%	-3
COC(=O)c1ccc(NC(=S)NCCCn2ccnc2)cc1	79µM*	-23%	4%	-1%	-8%	0
CC(=O)Nc1ccc(SCC(=O)Nc2ccc(Cl)cn2)cc1	?	2%	42%	6%	13µM*	-8
COC(=O)CC1=NN(c2ccc(OC)cc2)C(=O)/C1=C\c1ccc(Cl)cc1	50µM*	?	?	-23%	2.4µM*	-14
COc1ccc(C2(CNC(=O)c3ccc(OC)c([N+](=O)[O-])c3)CCOCC2)cc1OC	0%[57.1 µM]	-20%	16%	-7%	-6%	-8
Cc1ccc(NC(=O)c2cc(S(=O)(=O)N3CCOCC3)ccc2F)c(C)c1	6%	-19%	34%	-3%	-15%	/
S=c1[nH]nc(COc2ccc(Cl)cc2Cl)n1-c1ccccc1	-30%	-34%	30%	0%	-16%	1
CC(C)n1c(O)c(N=NC(=O)c2ccccc2NS(=O)(=O)c2cccs2)c2ccccc21	?	14µM*	-3%	41%	17µM*	-28
SMILES	BAZ2B inh	JMJD2A Tudor inh	HP1b chromo inh	KAT2A inh	PLK1 PBD inh	PI5P4Ka inh
O=C(CCc1ccc(O)cc1)c1c(O)cc(O)cc1O	4%	-18%	36%	-12%	-7%	-69*
CCNC(=O)C(C)Sc1ccc(Cl)cc1 (stereo not drawn)	14%	7%	12%	1%	-14%	2
Cc1ccc(-c2ccccc2NC(=O)C2C3C=CC(C3)C2C(=O)O)o1 (stereo not drawn)	56µM*	-31%	-7%	0%	-1%	-11
CCCN(CCC)Cc1cc(=O)oc2cc3c(cc12)CCC3	45%	70%	76%	-16%	-15%	6
Cc1ccc(C(=O)N2CCN(S(=O)(=O)c3ccc(Br)cc3)CC2)o1	-26%	-25%	3%	3%	-12%	5
CCc1ccc(-c2nc(SCC(=O)NCC3CCCO3)c(-c3ccc(F)cc3)[nH]2)cc1 (stereo not drawn)	-3%	-9%	30%	1%	/	/
CCCCOC(=O)NS(=O)(=O)c1sc(CC(C)C)cc1-c1ccc(Cn2c(CC)nc3c(C)cc(C)nc32)cc1	-28%	/	/	-26%	/	/
COc1cc(NC(=S)Nc2cccnc2)cc(OC)c1	-25%	-10%	-16%	35%	24µM*	-13
COc1cc(C(=O)OCC(=O)N(CC(C)C)C2CCS(=O)(=O)C2)cc(OC)c1C (stereo not drawn)	?	?	13%	-4%	0%	-14
O=C(O)c1cccc(CN2C(=O)S/C(=C/c3cccc([N+](=O)[O-])c3)C2=O)c1	-33%	2%[11.4 µM]	-17%	-25%	?	-30
O=C(O)c1cc(N2C(=O)CCC2=O)ccc1Cl	-18%	-15%	20%	-6%	-4%	-7
CC1(C)CC(=O)C(C=NCCCN2CCOCC2)=C(O)C1	-2%	-9%[11.4 µM]	3%	0%	30µM*	-7
CC(C)(C)c1ccc(OCCCN2CCCC2)cc1	?	22µM*	?	-6%	-12%	7
Cc1ccsc1CNCc1cc(Cl)ccc1O	7%	-1%	42%	-8%	-9%	-2
CCOC1=C/C(=C/c2c(N)n3oc(C)cc3nc2=O)C=CC1=O	2%	/	/	-6%	/	/
CCOC(=O)c1c[nH]c2c(Cl)ccc(Cl)c2c1=O	-9%	-14%	23%	-1%	-7%	2
